Source: PubChem BioAssay
Most compounds without a hit are left out; they make up all but 4% or so of the library.
Mtb betalactam = beta-lactam sensitization of Mtb H37Rv, H37Rv; inhibition, % at 25 µM; M. tuberculosis H37Rv growth with meropenem, percent inhibition; AID 434955, 2010; 330,000 tested, 0.27% active; call rule not given here;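 also: growth measured after seven days incubation then overnight dye step; 0% = bacteria only wells and 100% = bacteria with antibiotic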
UGM FP inh = M. tuberculosis UGM enzyme inhibitors, primary screen, biochemical, fluorescence polarization, single point; purified UGM, fluorescence polarization probe displacement; inhibition, % at 10 µM; 320,000 tested, 0.06% active; AID 504406, 2011; in the data active = inhibition above about 10%, passing the limit was not always enough; inconclusive = no clear call, values can overlap the other calls
Target sequence (P9WIQ1 whole entry, looked up): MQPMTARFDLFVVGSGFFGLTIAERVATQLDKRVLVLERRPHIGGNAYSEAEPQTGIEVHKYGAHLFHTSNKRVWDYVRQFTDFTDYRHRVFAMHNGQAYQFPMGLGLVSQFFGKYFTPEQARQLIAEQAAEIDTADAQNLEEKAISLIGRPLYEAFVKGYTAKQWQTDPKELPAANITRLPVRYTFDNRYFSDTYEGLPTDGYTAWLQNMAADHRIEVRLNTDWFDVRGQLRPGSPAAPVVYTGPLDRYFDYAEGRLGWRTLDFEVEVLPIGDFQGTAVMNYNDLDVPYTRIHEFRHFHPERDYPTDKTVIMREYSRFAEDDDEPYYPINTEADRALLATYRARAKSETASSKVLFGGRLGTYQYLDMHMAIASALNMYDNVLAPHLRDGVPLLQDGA
GDH-TPI counter = GDH-TPI coupling enzyme inhibitors, primary screen, artefact control for M. tuberculosis FBA inhibitor project, biochemical, absorbance, full deck; GDH-TPI coupled enzyme counterscreen, NADH absorbance; inhibition, % at 4.8 µM; 360,000 tested, 1.2% active; AID 588335, 2011; in the data active = inhibition above about 30%;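 also: 0% = DMSO wells and 100% = wells lacking the enzyme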
Mtb FBA inh = Mtb FBA enzyme inhibitors, primary screen, biochemical, fluorescence, strain H37Rv; Fructose-bisphosphate aldolase (Mycobacterium tuberculosis (strain ATCC 25618 / H37Rv)), …; inhibition, % at 1 µM; purified M. tuberculosis FBA, fluorescence read-out; 360,000 tested, 2.3% active; in the data active = inhibition above about 27%;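 also: 0% = vehicle and 100% = reference inhibitor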
Rv3671c inh = Rv3671c serine protease inhibitors, primary screen, biochemical, fluorescence polarization, M. tuberculosis H37Rv; 320,000 tested, 0.048% active; inhibition, % at 5.96 µM; in the data active = inhibition above about 38%;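 also: extracellular domain of Rv3671c used as enzyme; 0% = enzyme with DMSO and 100% = no enzyme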
RecA splice inh = Mtb RecA intein splicing inhibitors, primary screen, biochemical, fluorescence, HTS; Protein RecA (Mycobacterium tuberculosis (strain ATCC 25618 / H37Rv)), P9WHJ3; cell-free RecA intein splicing; inhibition, % (test concentration not listed); 290,000 tested, 0.75% active; AID 2221, 2009; in the data active = inhibition above about 30%; inconclusive = no clear call, values can overlap the other calls;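 also: 0% = vehicle wells and 100% = reference inhibitor control wells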
Starred values were filed as active, the others as inactive; i = inactive; ? = inconclusive; . = no result shown; + = active, no number.

SMILES	Mtb betalactam	UGM FP inh	GDH-TPI counter	Mtb FBA inh	Rv3671c inh	RecA splice inh
FC(F)(F)c1ccc(-c2cccc3c2C2CC3CCN2C(=S)NCCc2ccccc2)cc1 (stereo unspecified)	.	.	.	-0.9	.	.
C[C@@H]1CN([C@@H](C)CO)C(=O)CCCn2nncc2CO[C@H]1CN(C)C(=O)Nc1cccc2ccccc12	.	.	0.0	28.6*	.	.
CCN(C)c1ccc(/C=N\n2nnnc2N)cc1	?	-0.7	23.0	28.1*	-5.1	-124.4
CCNc1nnc(-c2ccncc2)s1	-2.1	0.2	21.0	136.0*	-5.2	-3.0
Cc1nc(CC(=O)c2ccc(O)cc2O)cs1	-21.5	1.8	32.5*	-0.6	-3.4	-0.1
CS(=O)(=O)Nc1ccc(C2=NN(S(C)(=O)=O)C(c3ccc4c(c3)OCO4)C2)cc1 (stereo unspecified)	-2.9	0.5	12.2	140.6*	-9.0	-2.4
O=S(=O)(c1cnccc1N1CCN(CCO)CC1)N1CCCCC1	?	-1.5	-7.2	-0.9	-4.6	.
CNc1nnc(-c2ccncc2)s1	6.0	-1.0	16.5	145.1*	-6.6	1.5
Cc1ccc(Cn2c(=N)c(C(=O)NC3CCCCC3)cc3c(=O)n4ccccc4nc32)cc1	87.7	0.8	-3.4	24.4	0.0	-47.3
O=C(COc1ccc([N+](=O)[O-])cc1Cl)NCCN1C(=O)CSC1=O	5.5	-1.5	14.5	4.1	-0.5	.
Cc1ccc(S(=O)(=O)NC(C(=O)Oc2cc3oc(=O)cc(C)c3cc2Cl)C(C)C)cc1 (stereo unspecified)	3.5	1.6	9.2	+	-3.8	-73.9
CCOc1ccc(NC(=O)CN(C)C(=O)c2cc(C3CC3)nn2-c2ccccc2)cc1OCC	.	.	-11.6	2.0	.	.
Cn1c(=O)n(C)c2cc(NC(=O)Cc3ccccc3[N+](=O)[O-])ccc21	-0.4	1.4	-5.1	2.4	3.4	1.4
CN1C(=O)C2(N=c3ccccc3=N2)c2ccccc21	17.2	-2.8	19.1	30.1*	-1.4	-0.9
COc1ccc2oc(-c3ccccc3)c(C(=O)O)c2c1	4.0	1.9	8.8	+	-6.7	-6.5
CCOC(=O)c1[nH]c2cc3c(cc2c1NC(=O)CN1CCC(C)CC1)OCO3	5.7	-2.4	29.0	152.9*	-10.6	0.5
Cc1ccc(S(=O)(=O)Nc2ccccc2F)cc1C(=O)NNC(=O)c1ccccc1O	-6.0	5.5	4.9	-1.9	6.7	17.5
ON=C(CCc1ccccc1)c1ccccc1	.	.	-0.9	4.4	.	.
O=C(CCn1cnc2ccccc21)N/N=C/C=C/c1ccccc1	-3.6	1.2	20.7	1.5	-2.4	3.4
Cc1ccc(S(=O)(=O)N[C@H](C(=O)Oc2ccc3c(C(F)(F)F)cc(=O)oc3c2)c2ccccc2)cc1	-6.7	-1.6	9.8	23.5	-0.9	-402.1
Cc1noc(C)c1C(=O)Nc1nc2ccc(S(C)(=O)=O)cc2s1	-19.4	7.7	53.6*	0.6	6.6	-2.7
COCCn1c(=N)c(C(=O)NCCc2ccccc2)cc2c(=O)n3cccc(C)c3nc21	-4.5	-1.2	-1.9	117.4*	5.9	i
Cc1c(O)c(=O)c2ccccc2n1C	-12.4	0.7	25.4	149.9*	7.5	-9.2
CCOc1cc(/C=N/N=C2/NC(=O)C(CC(=O)O)S2)ccc1OCc1ccc(Cl)cc1 (stereo unspecified)	16.2	1.8	31.9*	-12.7	-7.7	5.4
COc1ccc(C)cc1-n1nnnc1SC/C(O)=C(\C#N)c1nc2ccccc2[nH]1	-0.8	2.8	36.4*	-3.1	-11.3	.
SMILES	Mtb betalactam	UGM FP inh	GDH-TPI counter	Mtb FBA inh	Rv3671c inh	RecA splice inh
COc1ccc(N(CC(=O)NCCSc2ccccc2)S(=O)(=O)c2ccccc2)c(OC)c1	-4.3	-4.6	5.1	-0.6	-5.5	.
O=C(CSc1nnc(-c2ccc(F)cc2)n1CC1CCCO1)NCc1ccco1 (stereo unspecified)	-13.2	-1.8	0.0	-1.4	-15.4	3.9
CCCCc1cc(=O)oc2cc(OCC(=O)NCc3ccccn3)ccc12	5.1	-0.7	6.1	14.3	3.8	1.0
CCN1CCN(c2cc3c(cc2F)c(=O)c(C(=O)O)cn3C2CC2)CC1	100.0	-2.0	7.2	13.4	-7.0	0.0
CN(C(=O)CN1C(=O)C2C3CC(C(Br)C3Br)C2C1=O)C1CCCCC1 (stereo unspecified)	3.5	-0.6	0.0	-0.4	0.8	1.7
COc1cc(/C=N/NC(=S)NCc2ccco2)cc(OC)c1OC	-6.5	1.7	37.4*	-7.3	-2.9	2.1
